Screens (PubChem BioAssay)
G9a inh: blocks human histone lysine methyltransferase G9a. Q96KQ7. G9a H3K9 monomethylation, AlphaScreen, 2 h. Potency, µM (doses to about 102 µM), without a hit: top-dose activity, negative = inhibition, most hits filed as inhibitors. 8.8% of 350,000 active. AID 504332; also: % is scaled to controls: 0 for no effect and ±100 for the full control effect; nearly all actives have a fitted effect of over 75% in size
Target sequence (Q96KQ7 913-1193 limits assumed): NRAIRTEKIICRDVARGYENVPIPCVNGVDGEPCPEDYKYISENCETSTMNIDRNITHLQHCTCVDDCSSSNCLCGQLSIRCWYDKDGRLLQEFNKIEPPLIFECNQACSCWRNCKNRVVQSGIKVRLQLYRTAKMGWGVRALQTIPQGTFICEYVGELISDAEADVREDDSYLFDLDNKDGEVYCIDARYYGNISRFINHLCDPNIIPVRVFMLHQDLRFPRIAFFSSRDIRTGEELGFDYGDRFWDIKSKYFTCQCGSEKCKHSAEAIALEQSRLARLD
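G9a (20 nM) preincubated 15 min RT with compounds, then 500 nM biotinylated H3K9 peptide and 20 uM SAM added; 2 h RT reaction. Monomethyl-H3K9 product detected by AlphaScreen with anti-H3K9me1 antibody, streptavidin donor and anti-rabbit IgG acceptor beads.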
HP1b binding inh: inhibitors of HP1-beta chromodomain binding to methylated histone tails; 0.56% of 390,000 active; AID 540317; Potency, µM (titrated, usually from 114 µM), inactives show top-dose activity change, negative = inhibition, hits mostly inhibitors; AlphaScreen HP1-beta / biotin-H3K9me3 peptide binding; also: nearly all actives have a fitted effect of over 70% in size
Target sequence (P83916 whole entry, looked up): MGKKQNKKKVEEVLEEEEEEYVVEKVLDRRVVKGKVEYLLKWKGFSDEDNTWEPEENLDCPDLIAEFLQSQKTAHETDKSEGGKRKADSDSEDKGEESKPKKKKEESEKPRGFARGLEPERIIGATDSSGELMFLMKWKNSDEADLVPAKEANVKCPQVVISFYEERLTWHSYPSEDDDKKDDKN
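AlphaScreen: HP1-beta (50 nM) preformed 30 min with biotin-H3(1-18)K9me3 peptide (50 nM) in PBS pH 7.4, 0.01% Tween-20. Compound added for 30 min at RT, then streptavidin donor/nickel chelate acceptor beads (10 ug/mL) for 30 min.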
BAZ2B inh: blocks human BAZ2B; Potency, µM (titrated, usually from 114 µM), without a hit: at the highest dose activity change, negative = inhibition, actives largely listed as inhibitors; AID 504333; AlphaScreen BAZ2B-H3K14Ac peptide displacement; 4.4% of 360,000 active; also: % is scaled to controls: 0 for no effect and ±100 for the full control effect; nearly all actives have a fitted effect of over 60% in size
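Multi-concentration screen (max 110 uM) measuring displacement of acetylated histone H3 peptide from BAZ2B by AlphaScreen, using 50 nM protein, 50 nM peptide and 10 ug/mL streptavidin donor plus Ni-chelate acceptor beads.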
JMJD2A Tudor inh: JMJD2A Tudor domain (human) inhibition; O75164; AlphaScreen JMJD2A-Tudor / H3K4me3 peptide binding; Potency, µM (series often up to 114 µM), for inactives: at the top dose activity change, negative = inhibition, most hits filed as inhibitors; 4.4% of 390,000 active; also: % is scaled to controls: 0 for no effect and ±100 for the full control effect; nearly all actives have a fitted effect of over 50% in size
GLS inhibitor: inhibitors of human glutaminase (GLS) | GLS enzymatic activity, qHTS titration | Potency, µM (titrated, usually from 45.5 µM), without a hit: at the highest dose activity change, negative = inhibition, usual class: inhibitors | 0.21% of 410,000 active; also: % is scaled to controls: 0 for no effect and ±100 for the full control effect
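Read-out is an Amplex red fluorescence increase coupled through glutamate oxidase and HRP, measured before and after 30 min room-temperature incubation. hKGA is in 45 mM KH2PO4 (pH 8.2) with 0.02% Tween-20; glutamine added as 1mM solution.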
* marks the source's active call; other numbers are inactive results; ? = inconclusive; · = not tested or not shown; ! = not active in a repeat; [ ] = remark or other dose. Only some compounds are listed: those with a hit (about 10% of all), similar ones and a draw of the others. Calls follow the shape of the dose curve; as a rule, active = well fitted curve in the direction sought with a large enough effect; inconclusive = small, poorly fitted or top-dose-only effect, or another doubt; inactive = no such curve, though single readings can be large; an effect the other way counts as inactive or inconclusive. Potency is read from the fitted curve at half-maximal effect.

SMILES	G9a inh	HP1b binding inh	BAZ2B inh	JMJD2A Tudor inh	GLS inhibitor
CCOC(=O)CSc1nnc2n(Cc3ccccc3)c(=O)c3c4c(sc3n12)CCC4	40µM*	-26%	1%	-15%[11.4 µM]	-2%
Cc1ccc(NC(=O)CSc2nc(-c3ccco3)cc(C(F)(F)F)n2)cc1	29%[59 µM]	37%	5%	4%	8%
O=C(c1cc2c(=O)n3ccccc3nc2s1)N1CCc2ccccc2C1	40µM*	·	-12%	·	·
Cc1sc2ncnc(N3CCN(Cc4ccccc4)CC3)c2c1-c1ccccc1	-18%	?	32µM*	?	-2%
Nc1nnc2cc(F)ccc2n1	·	·	·	·	-9%
Cc1nnc(N2C(=O)C(O)=C(C(=O)c3ccco3)C2c2ccc(C(C)(C)C)cc2)s1 (stereo unspecified)	?	29%	-1%	-31%	18%
O=C(CSc1nnc(C2COc3ccccc3O2)o1)N1CCCC1 (stereo unspecified)	8.9µM*	?	-7%	-23%	21%
C=CCSc1nc2c(c(=O)[nH]c(=O)n2C)n1Cc1ccc(C)cc1	14µM*	-6%	1%	-19%	8%
Cc1ccccc1C(=O)NC(=S)Nc1ccc(N2CCOCC2)cc1	45µM*	?	?	?	26%
O=C(NC(=S)N1CCCc2ccccc21)c1ccccc1	29%[0.501 µM]	-11%	?	?	6%
O=[N+]([O-])c1cccc(N/N=C/c2cc([N+](=O)[O-])ccc2O)c1	-5%	7%	-24%	-8%	-23%
Nc1nc(SCC(=O)Nc2ccc(F)cc2)[nH]c(=O)c1NC(=O)c1ccc(F)c(F)c1	79µM*	18%	-21%	-3%	6%
Clc1cccc(-c2nc3c4ccccc4ccn3c2Cc2ccsc2)c1	·	·	·	·	3%
COc1cccc(N2CCN(S(=O)(=O)c3cccc4nsnc34)CC2)c1	56µM*	17%	-37%	-26%	3%
Cc1ccc(-c2nnc(N)s2)cc1	10%	19%	22%	-3%	9%
CCC1Oc2ccc(C)cc2N(CC(=O)NCC2CCCO2)C1=O (stereo unspecified)	39%	14%	30%	2%	-1%
Cc1ccc(S(=O)(=O)N2CCN(C(=O)N(C)C)CC2)cc1C	-5%[12.7 µM]	29%	-1%	-12%	-2%
CCCCN1C(=O)C(=O)N(CC(=O)NC2CCCc3ccccc32)C1=O (stereo unspecified)	11%	?	-5%	5µM*	-15%
COC(=O)c1ccc(NC(=O)CCS(=O)(=O)c2ccc(Br)cc2)cc1	56µM*!	-21%	56µM*!	-28%	38%
CC(=O)OCCn1c2nc(=O)[nH]c(=O)c-2nc2cc(C)c(C)cc21	-23%	27%	7%	-24%	-11%
CCOC(=S)NC(=O)c1sc2ccccc2c1Cl	28%[0.501 µM]	-17%	-28%[57.1 µM]	-23%	12%
Cc1cc(C)c(C)c(S(=O)(=O)NC2CCN(Cc3ccccc3)CC2)c1C	-31%	16%	-21%	?	-11%
COc1ccccc1CNC(=O)c1ccc(Br)o1	35µM*	52%	-3%	-19%	2%
CN(C)C1(CNCC(O)c2ccccc2)CCCCC1 (stereo unspecified)	20µM*	?	71µM*	20µM*	2%
CC1CCCN(C(=O)N2c3ccccc3Sc3ccccc32)C1 (stereo unspecified)	9%	31%	-3%	6%	-1%
SMILES	G9a inh	HP1b binding inh	BAZ2B inh	JMJD2A Tudor inh	GLS inhibitor
Cc1ccc(-n2ncc(C(=O)Nc3c(Cl)cccc3Cl)c2C2CCNCC2)cc1	-30%[59 µM]	40%	11%[57.1 µM]	-29%	-9%
C[N+]1(CC(=O)OCCCc2ccccc2)CCCC1	10µM*	21%	56µM*	?	-3%
S=C(NC1CC1)NC1CCCc2ccccc21 (stereo unspecified)	13%[59 µM]	28%	56µM*	?	-1%
Cc1ccc(/C=N/N2CCN(Cc3ccc(Cl)cc3)CC2)o1	50µM*	-22%	?	?	1%
Cc1nn(S(=O)(=O)c2ccc(F)cc2)c(C)c1S(=O)(=O)N1CCC(C)CC1	-4%[59 µM]	25%[57 µM]	3%	4%	2%
COc1ccc(N2CCN(C(=O)CN3CCN(c4nc(-c5ccc(F)cc5)cs4)CC3)CC2)cc1	?	?	20µM*	32µM*	2%
O=C(N/N=C/C1CCCCC1)c1ccccn1	52%[12.7 µM]	73%	?	-17%	0%
Cc1ccccc1-n1c(=O)c2ccccc2n2c(=O)[nH]nc12	12%[59 µM]	39%	-3%	4%[57.1 µM]	5%
CCOC(=O)c1c(C)[nH]c(C)c1C(=O)CN1C(=O)NC2(CCCCCC2)C1=O	22µM*	20%	9%	-16%	2%
Cc1ccc(C)c(CC(=O)N2CCCCC2c2cc(C(=O)Nc3cccc(C#N)c3)no2)c1 (stereo unspecified)	·	·	·	·	3%
CCOc1cc(/C=N/Nc2cc(C)nc(-n3nc(C)cc3C)n2)ccc1O	45µM*	117%	?	?	13%
COc1cccc(-c2cc(C(=O)Nc3cc(OC)c(OC)c(OC)c3)on2)c1	-40%[59 µM]	1%	-34%	?	-16%
CC(=O)N1CCN(c2nc3ccc([N+](=O)[O-])cc3s2)CC1	6%	29%	-26%	-9%	4%
Nc1nc(SCC(=O)N2CCN(c3ccc(F)cc3)CC2)n[nH]1	-12%[59 µM]	21%	-6%	-16%	20%
CC(/C=C/c1ccccc1)=N\NC(=S)NC(C)C	50µM*	?	?	45µM*	-17%
O=C(c1ccco1)N1CCC2(CC1)CN(c1ccccc1)C2	23%[12.7 µM]	·	·	·	·
O=[N+]([O-])c1ccc(N=Nc2ncc[nH]2)cc1	?	20%	-31%	-20%	4%
COc1cc2nc(=S)n3[nH]c(CCn4nc(C)cc4C)nc3c2cc1OC	1µM*	0%	5%	-23%	?
C#CCOCCOCCOCCNc1nc(N2CCN(C(=O)[C@H](CC(N)=O)n3cc(C(N)[C@H](C)CC)nn3)CC2)nc(N2CCN(C(=O)[C@H](CC(N)=O)n3cc(C(N)[C@@H](C)CC)nn3)CC2)n1 (stereo partly specified)	·	33%	·	22µM*	-2%
O=S(=O)(c1ccccc1)c1nc(-c2ccco2)oc1N1CCOCC1	6%[2.33 µM]	3%	-24%	-22%	5%
Cc1cccc(-c2nnc(C3CCN(S(=O)(=O)c4cccc(Cl)c4)CC3)o2)c1	3.2µM*	-6%	-13%	-29%	10%
NC(Cc1ccc(F)cc1)c1csc(Nc2ccc(C(=O)c3ccccc3)cc2)n1 (stereo unspecified)	·	·	·	·	11%
CCOC(=O)c1c(NC(=O)CSc2cccc[n+]2[O-])sc(C(=O)Nc2ccccc2)c1C	45µM*	33%	0%	-3%	-11%
